Target: AIG1
Assay: pooled miR-30 sensor sort-seq; sequence = guide strand
Settings: shRNA
Note: reference of the scale not given here.

Sequence	sensor-assay potency score (higher = more potent)
TTAAGATGGTTGTAGACCCAAA	-0.997
ATAAAGGGCAGAACCGTCGTGT	0.238
TTTGGAAACAACTGTATTCTAT	-0.0597
TTCTTTAACACACAGTGAGGGT	-0.962
TTGGAAACAACTGTATTCTATG	-0.738

Target: AK1
Assay: as above
Settings: shRNA

Sequence	sensor-assay potency score (higher = more potent)
TAGCCATCAATCAGGAAGCCTT	-0.92
TGTCTCCAGTGGAACCAGCTGC	-0.761
TCGCTCAAACTCTTCTCCTTGC	-0.418
TTGATGGTCTCCTCATTGTCGT	-0.675
ATTGTCGTCCACACGCCCGCTG	-0.347
TTTCCGACAGCTTCTTGCCCCT	-0.367
TTCTCCTTGCTGCACCTCCCGC	-1.57
TTGTAATAGGTCTCCAGCCGCT	-0.883
TTGTCGTCCACACGCCCGCTGG	-1.2
TAATAGGTCTCCAGCCGCTTTT	-1.38
TGCACGATCTTCTCACACTGGG	-0.837
TGCGTCCACATACAGCAGCAGT	-1.67
TCATTGTCGTCCACACGCCCGC	-0.841
TGTAATAGGTCTCCAGCCGCTT	-0.437
TACTTCTGCACGATCTTCTCAC	0.346
TCCACATACAGCAGCAGTGTGG	-1.37
TTTGATGGTCTCCTCATTGTCG	-0.362
TTGACTTTGGCCACCATGGCAT	-0.482
TTTGGAAGTATTGACTTTGGCC	-0.356
TTGACCTTGCGCACAATGCCAC	-0.47
TGATGGTCTCCTCATTGTCGTC	-1.72
TACAGCAGCAGTGTGGGCTGTC	0.332
TCCAACACTGTCTCCAGTGGAA	-1.08
ATGATTTCCGACAGCTTCTTGC	-1.06

Target: AKR1A1
Assay: as above
Settings: shRNA

Sequence	sensor-assay potency score (higher = more potent)
TAAAGGTGAAGTCAAACACCTT	-1.29
TAAGGGCATACTTAACAGCTGC	-0.729
TGTCACAAACAGCTCCTCCCGA	-0.337
TATAGTCCCATCAGCATTCTTG	-0.715
TTGATGTTCTGAAGGATTCGAG	-0.236
TACCTGACCAGGCTCACTCTTC	-0.753
TTGGATGTCACAAACAGCTCCT	0.145
TTAGCTGCTTCATCTCTTCTGG	-0.107
TTAACAGCTGCTTTTACCTGAC	-0.112
TAGTGGGTGGAGTCGTAGCATA	-1.36

Source: the OligoGym collection
